# Source: PubChem BioAssay
# A selection: hits, their analogues and other compounds. The true share with any hit is near 21%.
# Shiga inhibitor: blocks Shiga toxin action in Vero cells. Vero cells, Shiga toxin protein synthesis inhibition reporter. inhibition, % at 38.7 µM. 290,000 tested, 9.2% active; in the data active = inhibition mostly above about 28%, no sharp cut-off; inactive = mostly below about 43%; note: 0% is about no effect
# Pf growth 96h: P. falciparum growth inhibition at 96 hours | P. falciparum luciferase reporter growth, 96 h | Potency, µM (top dose mostly 28.7 µM), without a hit: top-dose activity change, negative = inhibition, most hits filed as inhibitors | 320,000 tested, 6.9% active | AID 504834; note: potency is the fitted concentration of half-maximal effect; % is set by controls: 0 for no effect and ±100 for the full control effect
#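 Two parasite generations (96 h, 37 C, 5% CO2) of compound exposure in infected erythrocytes (0.05% parasitemia, 2% hematocrit). Luciferase-reporter P. falciparum; decreased luminescence indicates inhibited growth, aimed at apicoplast-acting delayed death.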
# CHX counter: counter-screen hit for Shiga toxin inhibitors, cycloheximide; 300,000 tested, 12% active; max response, %; cell reporter, cycloheximide protein synthesis inhibition counterscreen; in the data active = max response mostly above about 13%, no sharp cut-off; inactive = mostly below about 14%; note: read at 38.3 µM for the half of the compounds with a filed dose; 0% is about no effect
# Pf growth 48h: inhibits P. falciparum growth in the first generation, 48 h; P. falciparum luciferase growth in erythrocytes, 48 h; Potency, µM (top dose mostly 28.7 µM), for inactives: at the top dose activity change, negative = inhibition, usual class: inhibitors; 310,000 tested, 5.9% active; note: potency is the fitted concentration of half-maximal effect; % is set by controls: 0 for no effect and ±100 for the full control effect
#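 Erythrocytes infected with P. falciparum carrying an integrated firefly luciferase reporter (2% hematocrit, 0.1% parasitemia final) were exposed to compounds in RPMI 1640 with 0.5% Albumax at 37 C, 5% CO2. Growth inhibition was scored as reduced luminescence.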
# HCV inh: inhibitors of hepatitis C virus infection; Huh7.5.1 HCVcc-Cre infection, luciferase reporter, 44 h; Potency, µM (doses to about 41.8 µM), for the others: top-dose activity change, negative = inhibition, most hits filed as inhibitors; 340,000 tested, 3.4% active; note: potency is the fitted concentration of half-maximal effect; % is set by controls: 0 for no effect and ±100 for the full control effect
#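 Infectious HCV cell culture screen: compound-treated cells (1,000/well, pre-plated 4 h) are infected with HCVcc-Cre at roughly 0.5 moi and grown 44 h. Infection is quantified by luciferase signal after 15 min substrate incubation at room temperature.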
# HCMV antiviral: inhibitors of human cytomegalovirus; HFF cells, HCMV-luciferase reporter, 72 h; stronger effect = lower value; activity change, negative = inhibition, % at 57.5 µM; 410,000 tested, 4.5% active; AID 1259415; in the data active = activity change below about -60%; inconclusive = no clear call, values can overlap the other calls; inactive = above about -39%; note: % is set by controls: 0 for no effect and ±100 for the full control effect
#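 Compounds were evaluated in HFFs infected with an HCMV luciferase reporter virus (MOI 1 PFU/cell). Luciferase in lysates collected 72 h post infection served as the replication measure.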
# Starred values were filed as active, the others as inactive; ? = inconclusive; / = not tested or not shown; + = active, no number; [ ] = dose if it differs, or a comment. Unless noted, calls come from the whole dose curve; as a rule, active = well fitted inhibition curve with a large enough effect; inconclusive = small, poorly fitted or top-dose-only effect, or another doubt; inactive = no such curve, though single readings can be large or run the other way.
SMILES,Shiga inhibitor,Pf growth 96h,CHX counter,Pf growth 48h,HCV inh,HCMV antiviral
CCCc1ccc(-c2cc(NC(=O)CSc3n[nH]c(N)n3)n(-c3ccccc3)n2)cc1,37.1,19.7%,14.5,/,?,-3.3
O=C(NCc1ccccc1)C1CCN(S(=O)(=O)c2ccc(N3CCCC3=O)cc2)CC1,-3.4,14.7µM*,4.3,?,?,-14.2
CCCCCCC(=O)Nc1nc(C)c(-c2csc(Nc3ccc(Cl)cc3)n2)s1,-16.6,2.94µM*,-2.5,10.4µM*,5.2%[8.37 µM],/
COC(=O)N/N=C(\C)c1ccc(OC(F)F)cc1,79.7*,44.8%,35.1*,94.3%,21.4%,45.0
Cc1ncsc1C(=O)Nc1nc2c(s1)CC(C)CC2 (stereo not drawn),82.3*,/,26.9*,/,?,-28.0
C=CCC1(CC=C)CCCN1C(=O)c1cc(COc2ccc(F)c(F)c2)on1,12.3,-12.0%,2.6,?,?,0.0
CCc1n[nH]c(=S)n1/N=C/c1ccc(N(C)c2ccccc2)cc1,-5.3,?,4.0,10.4µM*,-4.8%,-22.5
CC1Cc2cc(/C(O)=C3/C(=O)C(=O)N(CC4CCCO4)C3c3ccco3)ccc2O1 (stereo not drawn),74.3*,/,41.3*,164.2%,6.2%,24.5
CN(C)C=NC(=O)c1cc(C(=O)c2ccccc2Cl)c[nH]1,12.9,?,-0.4,18.0%,0.1%,10.3
CCCCN1CN(S(=O)(=O)c2ccc(OC)cc2)c2nc3ccccc3nc21,-1.9,?,15.3,?,0.3%,-36.1
O=C(Nc1ccccn1)C12CC3CC(CC(C3)C1)C2,11.4,/,6.2,13.1µM*,9.6%,-21.9
COc1cc(CN2CCC(Cc3ccccc3)CC2)cc(OC)c1OC,-8.0,9.28µM*,-1.5,?,-26.4%,51.0
COC(=O)[C@@]12CCCCN1[C@H](c1ccc(-c3ccc(C(C)=O)cc3)c(OC)c1)[C@@H]1C(=O)N(C)C(=O)[C@@H]12,/,?,/,8.28µM*,-12.2%,59.3
CCOc1ccc(NC(=O)Nc2cccnc2)cc1,60.0*,10.9%,24.9*,51.3%,3.6%,39.8
O=C(N/N=C/c1cn(-c2ccccc2)nc1-c1ccc(F)cc1)c1ccc2c(c1)OCO2,79.2*,13.1µM*,18.3*,?,?,1.0
Cc1ccc(S(=O)(=O)c2nc(S(C)(=O)=O)sc2N2CCC(O)CC2)cc1,-4.4,9.28µM*,5.5,7.9%,2.6%,-20.2
CC(=O)Nc1ccc(/C=C/c2ccc3cccc([N+](=O)[O-])c3n2)cc1,74.7*,?,22.8*,59.0%,11.2µM*,-90.0*
Cc1ccc(S(=O)(=O)c2nc(S(C)(=O)=O)sc2N2CCCCC2C)cc1 (stereo not drawn),-9.7,?,1.6,?,5.3%,-75.2*
Cc1ccccc1C(=O)Nc1cccc(-c2ccc3nncn3n2)c1,28.4,-12.8%,12.1,?,-9.2%,16.1
O[C@@H]1[C@@H](O)C=C2CCN3Cc4cc5c(cc4[C@H]1C23)OCO5 (stereo partly drawn),/,0.294µM*,/,0.329µM*,3.16µM*,-97.6*
O=C(CSc1cccs1)Nc1cccc2ccccc12,+,?,50.0*,150.6%,3.2%,?
Cc1ccc(NC(=O)CN(C)CC(=O)Nc2ccc3c(c2)OCO3)cc1,/,/,/,/,/,-27.9
COc1cc2c(cc1NC(=O)C(C)N1CCN(S(=O)(=O)c3ccccc3[N+](=O)[O-])CC1)oc1ccccc12 (stereo not drawn),55.4*,5.86µM*,27.2*,/,?,78.0
COc1ccc(CN2C(=O)C(C)N(C(=O)c3c(F)cccc3F)c3ccccc32)cc1 (stereo not drawn),14.8,2.08µM*,4.0,1.85µM*,?,?
Cc1ccc(Cc2c(-c3cccc(Cl)c3)nc3ccc(Br)cn23)cc1,/,/,/,/,/,29.5
SMILES,Shiga inhibitor,Pf growth 96h,CHX counter,Pf growth 48h,HCV inh,HCMV antiviral
Cc1nc2nc(SCC(=O)c3cccc([N+](=O)[O-])c3)[nH]c2cc1Br,29.8*,11.7µM*,31.4*,?,-22.0%,51.7
CC(=O)N1CSCC1C(=O)NNS(=O)(=O)c1cccc(C(F)(F)F)c1 (stereo not drawn),20.1,51.4%,-1.9,2.9%,?,5.2
COC(=O)c1ccc(NC(=O)C(=O)N2CCN(C(=S)Nc3ccc(C)cc3)CC2)cc1,-8.1,0.37µM*,-1.3,-18.9%,?,-0.1
COc1ccc(CCn2c(=O)c3cccnc3n(CC(=O)Nc3ccc(C)cc3C)c2=O)cc1OC,/,/,/,/,/,10.7
c1ccc(OCCOCCN2CCN(C(c3ccccc3)c3ccccc3)CC2)cc1,3.2,-22.7%,-3.3,?,?,?
CCOc1ccc2nc(N(Cc3ccccc3)C(=O)CCNC(C)=O)sc2c1,51.4*,?,30.4*,-28.4%,-6.0%,77.7
O=C(c1cc(-c2ccccc2)nn1-c1ccccc1)N1CCN(S(=O)(=O)c2ccc(F)cc2)CC1,/,-27.0%,/,0.6%,?,-77.1*
COc1cccc(CN2C(=O)[C@@H]3Cc4c([nH]c5ccccc45)C(C)(C)N3C2=O)c1,/,/,/,/,/,-14.5
c1ccc(Nc2cccc(Nc3ccccc3)c2)cc1,78.1*,?,44.2*,10.2%,39.2%,0.2
CCn1c(NC(=S)Nc2ccccc2)nc2ccccc21,53.2*,3.29µM*,28.9*,?,5.1%,3.4
Cn1cc(C(=O)NCc2ccccc2Cl)c(=O)c2cc(S(=O)(=O)N3CCCCCC3)ccc21,/,/,/,/,/,11.4
COc1ccc2nc(SCC(=O)c3c(C)[nH]c4ccccc34)nc(C)c2c1,/,/,/,/,/,7.6
COc1ccc(NC(=O)CC2Nc3ccccc3NC2=O)cc1 (stereo not drawn),/,/,/,/,/,21.1
O=C(c1ccc(-c2ccccc2)c(F)c1)C1CCCN(C(=O)c2cncs2)C1 (stereo not drawn),35.5,13.1µM*,-1.6,?,-7.5%,10.6
CCN(CC)S(=O)(=O)c1cc(-c2nnc(-c3ccc(Br)cc3)o2)ccc1Br,8.3,-0.8%,-2.2,-5.9%,?,1.2
CC(=O)N1CCc2cc(S(=O)(=O)NC(C(=O)NC(C)c3ccccc3)C(C)C)ccc21 (stereo not drawn),-4.0,?,-5.6,6.2%,-4.1%,-28.0
O=[N+]([O-])c1ccc2nc(-c3ccccc3)[nH]c2c1,24.7,?,41.5*,118.1%,-2.6%,78.9
CC(=O)N1c2c(cc(Br)cc2S(=O)(=O)NCc2ccc(C)cc2)CC1C (stereo not drawn),1.7,49.2%,-4.6,-17.4%,-7.5%,-65.9*
O=C(/C=C/c1ccc(Br)cc1)Nc1ccc(S(=O)(=O)Nc2ncccn2)cc1,-25.1,15.3%,-5.1,-6.4%,?,-30.4
CCCCCCCCN1C(=O)[C@@H](CC(=O)N2CCN(C(=O)c3ccco3)CC2)C[C@@]2(C(=O)OC)C1=C[C@H](C(C)(C)C)O[C@@H]2C,/,/,/,/,/,38.0
N#Cc1ccc(S(=O)(=O)N2CCCCC2c2cc(C(=O)N3CCOCC3)no2)cc1 (stereo not drawn),/,/,/,/,/,3.0
